Results published in PubChem BioAssay (NCATS).
Several values for one entry are separate records, joined by “and”; a condition that tells them apart may be missing. Equal values may be shown once. Inconclusive results are not listed. Activity calls are given as the source filed them. Calls follow the shape of the dose curve; as a rule, active = well fitted activation curve with a large enough effect; inconclusive = small, poorly fitted or top-dose-only effect; inactive = no such curve, though single readings can be large or run the other way.

What follows are compounds tested against Cellular tumor antigen p53 (Homo sapiens) (UniProt P04637) (assay: Primary qHTS for small molecule compounds that upregulate eGFP-tagged delta133p53alpha (in N-terminal) cells. (AID 2060322;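 also: series mostly up to about 56 µM; 0% = DMSO vehicle and 100% = reference activator; nearly all actives have a fitted effect of over 75% in size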)). Conditions: NCI-H358 eGFP-delta133p53alpha fluorescence, 24 h; activation: active compounds read high.
Cellular tumor antigen p53 (Homo sapiens), sequence (P04637 whole entry, looked up): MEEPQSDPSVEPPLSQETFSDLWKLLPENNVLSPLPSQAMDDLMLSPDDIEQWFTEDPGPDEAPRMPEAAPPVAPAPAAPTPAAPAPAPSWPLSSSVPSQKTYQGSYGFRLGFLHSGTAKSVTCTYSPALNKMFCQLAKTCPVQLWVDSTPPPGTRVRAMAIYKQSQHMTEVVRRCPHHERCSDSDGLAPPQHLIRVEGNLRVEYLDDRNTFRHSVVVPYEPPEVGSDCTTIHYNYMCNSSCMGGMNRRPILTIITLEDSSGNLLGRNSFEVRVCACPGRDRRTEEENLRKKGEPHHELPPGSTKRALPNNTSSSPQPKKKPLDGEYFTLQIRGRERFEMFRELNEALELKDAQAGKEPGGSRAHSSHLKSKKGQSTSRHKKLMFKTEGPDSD
Procedure, shortened: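 NCI-H358 cells pre-induced 24 h with 10 ng/ml doxycycline to express N-terminal eGFP-delta133p53alpha, then dosed 24 h at 37C without doxycycline; fixed, Hoechst-stained, GFP intensity by laser scanning cytometry, normalized to DMSO (0%) and 57.5 uM 5-azacytidine (100%).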

Row | SMILES | activation
1 | CN(C/C=C/C#CC(C)(C)C)Cc1cccc2ccccc12 | -0.565% (inactive)
2 | N[C@H]1C(O)O[C@H](CO)[C@@H](O)[C@@H]1O (stereo not given in full) | -0.837% (inactive)
3 | Cc1ccc(S(=O)(=O)NC(=O)NC2CCCC2)cc1 | 23.2% (inactive)
4 | COc1ccc([C@@H]2CC(=O)c3c(O)cc(O[C@@H]4O[C@H](CO[C@@H]5O[C@@H](C)[C@H](O)[C@@H](O)[C@@H]5O)[C@@H](O)[C@H](O)[C@@H]4O)cc3O2)cc1O | 4.43% (inactive) and 6.54% (inactive)
5 | Cc1ncc(CO)c(CN)c1O | 16.4% (inactive)
6 | CO[C@H]1O[C@@H]2O[C@@]3(C)CC[C@@H]4[C@@H](C)CC[C@@H]([C@H]1C)[C@@]24OO3 | 20% (inactive)
7 | C[C@H](O)C(=O)Nc1c(I)c(C(=O)NC(CO)CO)c(I)c(C(=O)NC(CO)CO)c1I | 10.9% (inactive)
8 | Clc1ccccc1-c1nc(-c2ccncc2)no1 | 11.7% (inactive)
9 | Cc1cc(O)c(C(C)C)cc1Cl | -0.565% (inactive)
10 | CCOC(=O)N[C@@H]1CC[C@@H]2[C@@H](C1)C[C@H]1C(=O)O[C@H](C)[C@H]1[C@@H]2C=Cc1ccc(-c2cccc(F)c2)cn1 | 8.14% (inactive)
11 | COc1cc2nc(N3CCN(C(=O)C4CCCO4)CC3)nc(N)c2cc1OC (stereo not given) | 1.69% (inactive) and 38.8% (inactive)
12 | O=C(OCC(O)CO)c1ccccc1Nc1ccnc2c(C(F)(F)F)cccc12 (stereo not given) | -13.4% (inactive)
13 | O=C(CS(=O)Cc1ccco1)NCC=CCOc1cc(CN2CCCCC2)ccn1 (stereo not given) | 38.6% (inactive)
14 | O=C(Nc1ccccc1)Nc1ccc(-c2ccc(C(=O)[C@H]3CCC[C@H]3C(=O)O)cc2)cc1 | -3.35% (inactive)
15 | O=C1OC(CN2CCOCC2)CN1/N=C/c1ccc([N+](=O)[O-])o1 (stereo not given) | 5.02% (inactive)
16 | CCOC(=O)[C@H](CCc1ccccc1)N[C@@H](C)C(=O)N1Cc2ccccc2C[C@H]1C(=O)O | 17.6% (inactive)
17 | CC(C)N(CC[C@H](c1ccccc1)c1cc(CO)ccc1O)C(C)C | 16.8% (inactive)
18 | CCOC(=O)NNc1nncc2ccccc12 | 20.1% (inactive)
19 | Cc1ccccc1C(C(=O)NC1CCCC1)N(C(=O)Cn1cnc2ccccc21)c1cccc(F)c1 (stereo not given) | -4.95% (inactive)
20 | CC(COc1ccccc1)NN (stereo not given) | 6.69% (inactive)
21 | O=P(O)(O)OCC(O)CO (stereo not given) | -9.21% (inactive)
22 | O=C(O)c1cn(C2CC2)c2cc(Cl)c(F)cc2c1=O | 11.9% (inactive)
23 | N=C(N=C(N)N)N1CCOCC1 | 1.67% (inactive) and -4.92% (inactive)
24 | C#C[C@]1(O)CC[C@H]2[C@H]3CCc4cc(OC)ccc4[C@H]3CC[C@@]21C | -30% (inactive)
25 | CCOC(=O)N1CCN([N+]([O-])=NOc2ccc([N+](=O)[O-])cc2[N+](=O)[O-])CC1 | 8.17% (inactive)
